Source: PubChem BioAssay AID620 (Sanford-Burnham Center for Chemical Genomics, 2007)
Hit rate of the full screen: of about 87,000 compounds, about 360 (0.41%) were called active. The entries come from a sample that favours actives as a whole. Values without a mark were called inactive. Cut-off read from the data, not from the text of the source: active = cytotoxicity above about 50%; inactive = the rest.

Test: HT1080 cell viability loss – fluorescence readout (AID 620);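 note: cells exposed to compound overnight then 4 h with Alamar Blue; 0% = vehicle DMSO and 100% = killing control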
Details: at 10 µM, active compounds read high

Compared with `Cc1ccc(-c2noc(CCCN3C(=O)c4ccccc4C3=O)n2)cc1`, `Cc1nn(-c2ccccc2)c2sc(C(=O)OCN3C(=O)c4ccccc4C3=O)cc12` is lower in cytotoxicity: -3.5% for the first, -4% for the second.

Compared with `CC(C)c1ccc(NC(=S)NCc2cccs2)cc1`, `CCC(C)[C@H](NC(=O)NCc1cccs1)C(=O)O` (some centres undefined) is higher in cytotoxicity: -17.4% for the first, 8.7% for the second.

First: O=C(CN1CCc2ccccc2C1)Nc1ccc(Br)cc1
Second: COc1ccc(CC(=O)N2CCCc3ccccc32)cc1
The cytotoxicity of the first is higher: -3.2% for the first, -11% for the second.

Going from `O=C(Nc1ccc(N2CCN(C(=O)c3ccccc3)CC2)c(Cl)c1)c1ccc(Br)o1` to `O=C(Nc1ccc(N2CCN(C(=O)c3ccccc3)CC2)c(Cl)c1)c1ccco1`, the cytotoxicity falls from 22.5% to -4.5%.

Compared with `O=C(Nc1ccc(N2CCN(C(=O)c3ccco3)CC2)c(Cl)c1)c1c(F)c(F)c(F)c(F)c1F`, `O=C(Nc1ccc(N2CCCC2)c(Cl)c1)c1ccc(Br)o1` is higher in cytotoxicity: -3% for the first, 12.7% for the second.

First: COc1ccc2c(c1)c(=O)oc1cc(OCC(=O)N3CCCC(C)C3)ccc12 (centres undefined)
Second: COc1ccc(OC)c(NS(=O)(=O)c2ccc3c(c2)n(C)c(=O)n3C)c1
The cytotoxicity of the first is higher: -1.8% for the first, -7.2% for the second.

Compared with `CCC1=C(C)N(CCCC(=O)O)C(=O)NC1c1cccc(Cl)c1Cl` (centres undefined), `CCc1ccccc1NC(=O)CN1C(=O)C2CCCN2c2ncc(Cl)cc21` (centres undefined) is higher in cytotoxicity: -11.7% for the first, -1.2% for the second.

First: CCOC(=O)C1=C(C)NC(SCC(=O)O)=C(C#N)C1c1ccco1 (centres undefined)
Second: CCOC(=O)c1cnc(SCc2ccc(C)cc2)nc1N
The cytotoxicity of the first is lower: -8% for the first, 5.8% for the second.

Compared with `O=C(CN(C1CCCCC1)S(=O)(=O)c1ccccc1)NCc1cccnc1`, `O=C(Nc1ccc(NC(=O)C2CCCCC2)nc1)c1ccco1` is lower in cytotoxicity: 1.3% for the first, -0.2% for the second.

First: CCOC(=O)c1c(C)[nH]c2cc(Br)c(OC)cc12
Second: CCN(CC)S(=O)(=O)c1ccc(Br)c(OC)c1
The cytotoxicity of the first is lower: -9% for the first, -1.2% for the second.

First: C=CCNC(=O)C12CC3(C)CC(C)(CC(C)(C3)C1)C2
Second: Cc1cc(C)c(S(=O)(=O)NCC2CCC(C(=O)NCCCN3CCOCC3)CC2)c(C)c1 (centres undefined)
The cytotoxicity of the first is lower: -24.6% for the first, 2.9% for the second.

Compared with `CCOC(=O)Nc1sc(C(=O)N(CC)CC)c(C)c1C(=O)OCC`, `CCOC(=O)c1c(NC(=O)CN(C)C)sc(C(=O)N(CC)CC)c1C` is higher in cytotoxicity: -6% for the first, 25.3% for the second.

Going from `CC(C)(C)NC(=O)Cn1nnnc1-c1nonc1N` to `COC(=O)c1ccccc1NC(=O)Cn1c(-c2nonc2N)nc2ccccc21`, the cytotoxicity rises from 0.2% to 32%.

First: CCC(=O)Nc1nonc1-c1nc2ccccc2n1Cc1ccc(Cl)c(Cl)c1
Second: CCC(=O)Nc1nonc1-c1nc2ccccc2n1CC(C)C
The cytotoxicity of the first is lower: -2.7% for the first, 2.9% for the second.

Going from `CCCCOc1ccccc1NC(=O)Cn1c(-c2nonc2N)nc2ccccc21` to `N=c1n(CCOc2ccccc2)c2ccccc2n1CCN1CCOCC1`, the cytotoxicity falls from 24.5% to 6.2%.

Compared with `O=C(O)c1cccc(CN2C(=O)CSC2=O)c1`, `O=C(O)Cc1ccc(C(=O)c2cccs2)s1` is higher in cytotoxicity: 3.1% for the first, 6.9% for the second.

First: NC(=O)c1ccccc1OCC(=O)NS(=O)(=O)c1ccc(Cl)cc1
Second: Cc1ccccc1NS(=O)(=O)c1ccc(F)cc1
The cytotoxicity of the first is lower: -12.8% for the first, 6.2% for the second.

Going from `CC(C)COc1ccc(CNC(=S)N/N=C/c2ccc([N+](=O)[O-])cc2)cc1` to `COc1ccc(CCNS(=O)(=O)c2ccc(N3CCCC3=O)cc2)cc1`, the cytotoxicity rises from -12.7% to -12.5%.

Compared with `O=C1C2CCCN2C(c2cccc(F)c2)N1c1cccc(Cl)c1` (centres undefined), `O=C1CCCN1c1ccc(S(=O)(=O)NCCOc2ccccc2)cc1` is lower in cytotoxicity: 8.3% for the first, -6.1% for the second.

Compared with `CCCCOC(=O)Cn1c(=N)n(CCN2CCOCC2)c2ccccc21`, `CCCCOc1ccc(CSc2nncn2N)cc1` is higher in cytotoxicity: -3.2% for the first, 0.8% for the second.

Going from `O=C(COc1ncnc2ccccc12)NC1CCS(=O)(=O)C1` (centres undefined) to `COc1ccc2nc(NC(=O)CCn3cccc3)sc2c1`, the cytotoxicity rises from 0.3% to 2.1%.

First: COc1ccccc1N1CCN(Cc2nc(N)nc(Nc3ccc(C)cc3)n2)CC1
Second: CCOC(=O)C1CCN(C(=O)Nc2ccc3nc(C)c(C)nc3c2)CC1
The cytotoxicity of the first is lower: -2.7% for the first, 2.9% for the second.

First: CSc1nc(C)c2cc(C)oc2n1
Second: Cc1cc(C)c(NC(=O)c2ccc(S(=O)(=O)N3CCOCC3)cc2)c(C)c1
The cytotoxicity of the first is higher: 10.3% for the first, -5.9% for the second.

Compared with `CN1CCN(C2=C(Cl)C(=O)C(c3cnc(N4CCCCC4)s3)=C(Cl)C2=O)CC1`, `CN(C)c1ncc(C2=C(Cl)C(=O)C(N3CCCC3)=C(Cl)C2=O)s1` is lower in cytotoxicity: 37.1% for the first, 16.7% for the second.

Compared with `C=CCN1C(=O)S/C(=C/c2ccsc2)C1=O`, `N#CC1=C2C=CC=CN2CC1=O` is lower in cytotoxicity: 2.6% for the first, -0.7% for the second.

First: C/C=C/COC(=O)c1[nH]c2c(c1C)C(=O)CC(c1ccc(N(C)C)cc1)C2 (centres undefined)
Second: Cc1ccc(C(=O)c2nocc2C(=O)c2cccs2)cc1
The cytotoxicity of the first is higher: -0.3% for the first, -9.5% for the second.

Compound `CCSC1(SCC)N=C(N)C2(C#N)C(c3ccccc3)NC(C)=C(C)C12C#N` (centres undefined) has a cytotoxicity of 6.9%.

With `O=C(Nc1ccc(N2CCN(C(=O)c3ccco3)CC2)c(Cl)c1)c1cc2ccccc2o1` the cytotoxicity was 81.6% (active).
In the case of `O=C(Nc1ccc(N2CCOCC2)c(Cl)c1)c1ccc(Br)o1`, the cytotoxicity is reported as 51.4% (active).
In the case of `CCOC(=O)c1c(NC(=O)CCl)sc(C(=O)N(CC)CC)c1C`, the cytotoxicity is reported as 53.8% (active).
In the case of `CCC(=O)Nc1nonc1-c1nc2ccccc2n1Cc1cccc2ccccc12`, the cytotoxicity is reported as 56.3% (active).
In the case of `CCOC(=O)c1ccccc1NC(=O)Cn1c(-c2nonc2N)nc2ccccc21`, the cytotoxicity is reported as 60.4% (active).
For `N=c1n(CCN2CCOCC2)c2ccccc2n1CC(=O)c1ccc(Cl)c(Cl)c1`, the cytotoxicity was 80.5% (active).
For `Cc1ccccc1NS(=O)(=O)c1ccc(N2CCCC2=O)cc1`, the cytotoxicity was 56.7% (active).
For `COc1ccc(OC)c(NS(=O)(=O)c2ccc(N3CCCC3=O)cc2)c1`, the cytotoxicity was 60.6% (active).
For `C/C=C/COC(=O)c1[nH]c2c(c1C)C(=O)CC(c1ccco1)C2` (centres undefined), the cytotoxicity was 65.5% (active).
In the case of `C=CCOC(=O)c1[nH]c2c(c1C)C(=O)CC(c1ccco1)C2` (centres undefined), the cytotoxicity is reported as 67.5% (active).
With `O=C(c1cccs1)c1no[n+]([O-])c1C(=O)c1cccs1` the cytotoxicity was 73.8% (active).
